# Results as given in PubChem BioAssay AID1159580 (chemical genetic matrix, 2015).
# Where “and” joins values, the source holds several entries; their conditions need not be identical. Identical values can stand only once. Hit rate of the full screen: of about 5,500 compounds, about 2,000 (36%) were called active. Inconclusive results (about 18%) are left out. Rule as the data show it: active = normalized growth mostly below about 0.91 (no sharp cut-off); inconclusive = no clear call, values can overlap the other calls; inactive = mostly above about 0.92. Some of the results follow. Some compounds were tested as several samples or in several runs, with calls that do not always agree.
# Assay: chemical genetic growth profiling, strain panel (AID 1159580);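 also: tested at 20 µM; growth read once vehicle control cultures reached saturation at 30 °C; 1 = growth at the plate median or of vehicle wells; lower values mean less growth of the strain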
# Details: S. cerevisiae deletion strains, growth OD
structure (smiles),measurement,setting,value
CN(C)CCCN1c2ccccc2Sc2ccc(C(F)(F)F)cc21,normalized growth,"locus YJR066W, strain TOR1, stronger effect = lower value",0.981 (inactive)
same,normalized growth,"locus YJR075W, strain HOC1, stronger effect = lower value",1.01 (inactive)
same,normalized growth,"locus YKL009W, strain mrt4, stronger effect = lower value",0.944 (inactive)
same,normalized growth,"locus YKL068W, stronger effect = lower value",0.991 (inactive)
same,normalized growth,"locus YKL085W, strain MDH1 (second series), stronger effect = lower value",0.994 (inactive)
same,normalized growth,"locus YKL085W, strain MDH1, stronger effect = lower value",0.994 (inactive)
same,normalized growth,"locus YKL160W, strain elf1, stronger effect = lower value",0.997 (inactive)
same,normalized growth,"locus YKL190W, strain CNB1, stronger effect = lower value",0.995 (inactive)
same,normalized growth,"locus YKR001C, strain vps1, stronger effect = lower value",0.978 (inactive)
same,normalized growth,"locus YKR026C, strain gcn3, stronger effect = lower value",1.02 (inactive)
same,normalized growth,"locus YKR091W, strain srl3, stronger effect = lower value",1.02 (inactive)
same,normalized growth,"locus YLL001W, strain dnm1, stronger effect = lower value",1 (inactive)
same,normalized growth,"locus YLL026W, stronger effect = lower value",1 (inactive)
same,normalized growth,"locus YLL041C, strain sdh2, stronger effect = lower value",1.01 (inactive)
same,normalized growth,"locus YLR027C, strain aat2, stronger effect = lower value",0.992 (inactive)
same,normalized growth,"locus YLR039C, strain RIC1, stronger effect = lower value",0.901 (inactive)
same,normalized growth,"locus YLR058C, strain SHM2, stronger effect = lower value",0.977 (inactive)
same,normalized growth,"locus YLR102C, strain apc9, stronger effect = lower value",0.979 (inactive)
same,normalized growth,"locus YLR113W, strain HOG1, stronger effect = lower value",0.979 (inactive)
same,normalized growth,"locus YLR221C, strain rsa3, stronger effect = lower value",0.977 (inactive)
same,normalized growth,"locus YLR258W, strain gsy2, stronger effect = lower value",0.989 (inactive)
same,normalized growth,"locus YLR262C, strain YPT6 (second series), stronger effect = lower value",1.16 [resistant] (active)
same,normalized growth,"locus YLR262C, strain YPT6, stronger effect = lower value",0.87 (inactive)
same,normalized growth,"locus YLR268W, strain sec22, stronger effect = lower value",1.05 (inactive)
same,normalized growth,"locus YLR320W, strain mms22, stronger effect = lower value",1.06 (inactive)
same,normalized growth,"locus YLR330W, strain CHS5, stronger effect = lower value",0.989 (inactive)
same,normalized growth,"locus YLR342W, strain FKS1 (second series), stronger effect = lower value",1 (inactive)
same,normalized growth,"locus YLR342W, strain FKS1, stronger effect = lower value",1.02 (inactive)
same,normalized growth,"locus YLR357W, strain rsc2, stronger effect = lower value",1.02 (inactive)
same,normalized growth,"locus YLR370C, strain arc18, stronger effect = lower value",1 (inactive)
same,normalized growth,"locus YLR371W, strain rom2, stronger effect = lower value",0.955 (inactive)
same,normalized growth,"locus YLR384C, strain iki3, stronger effect = lower value",1.01 (inactive)
same,normalized growth,"locus YLR418C, strain cdc73, stronger effect = lower value",0.958 (inactive)
same,normalized growth,"locus YML016C, strain PPZ1, stronger effect = lower value",0.994 (inactive)
same,normalized growth,"locus YML032C, strain rad52, stronger effect = lower value",0.989 (inactive)
same,normalized growth,"locus YML120C, strain ndi1, stronger effect = lower value",0.97 (inactive)
same,normalized growth,"locus YML124C, strain tub3, stronger effect = lower value",0.976 (inactive)
same,normalized growth,"locus YMR058W, strain fet3, stronger effect = lower value",0.999 (inactive)
same,normalized growth,"locus YMR078C, strain ctf18, stronger effect = lower value",0.961 (inactive)
same,normalized growth,"locus YMR125W, strain sto1, stronger effect = lower value",0.992 (inactive)
same,normalized growth,"locus YMR129W, stronger effect = lower value",1.02 (inactive)
same,normalized growth,"locus YMR205C, strain PFK2, stronger effect = lower value",1.01 (inactive)
same,normalized growth,"locus YMR223W, strain ubp8, stronger effect = lower value",0.969 (inactive)
same,normalized growth,"locus YMR263W, strain SAP30, stronger effect = lower value",0.988 (inactive) and 0.998 (inactive)
same,normalized growth,"locus YMR307W, strain GAS1, stronger effect = lower value",1.05 (inactive) and 1.01 (inactive)
same,normalized growth,"locus YNL067W, strain RPL9B, stronger effect = lower value",1.01 (inactive)
same,normalized growth,"locus YNL071W, strain lat1, stronger effect = lower value",1.01 (inactive)
same,normalized growth,"locus YNL128W, strain TEP1, stronger effect = lower value",0.968 (inactive) and 1.11 [resistant] (active)
